Where two headings read alike, the source gives them in different places.

Set-up in all cases: species or system human, MV4-11 + K-562 + COLO205 + SK-N-BE2 + OVCAR-8
Assay [1] has as its system AURKA. The following applies: read-out: apparent Kd, n = 1.
Assay [2] concerns BCR. The following applies: read-out: apparent Kd, n = 1.
Assay [3] deals with PRKACA. The following applies: read-out: apparent Kd, n = 1.
The test system of assay [4] is PRKACB. The following applies: read-out: apparent Kd, n = 1.
For assay [5], the system named is ATM. To be noted: read-out: apparent Kd, n = 1.
Assay [6] concerns CAMKK2. The following applies: read-out: apparent Kd, n = 1.
The test system of assay [7] is CHEK1. To be noted: read-out: apparent Kd, n = 1.
In assay [8] the test system is CSNK1D. The following applies: read-out: apparent Kd, n = 1.
For assay [9], the system named is EPHA4. To be noted: read-out: apparent Kd; compound concentrations:100 nM and 1000 nM (sheet 'Samples'); n = 1.
In assay [10] the test system is EPHA5. The following applies: read-out: apparent Kd; compound concentrations:100 nM and 1000 nM (sheet 'Samples'); n = 1.
Assay [11] relates to EPHB2. The following applies: read-out: apparent Kd; compound concentrations:100 nM and 1000 nM (sheet 'Samples'); n = 1.
In assay [12] the test system is EPHB4. The following applies: read-out: apparent Kd; compound concentrations:100 nM and 1000 nM (sheet 'Samples'); n = 1.
Assay [13] concerns PRKAG2. The following applies: read-out: apparent Kd, n = 1.
In assay [14] the test system is TNK1. The following applies: read-out: apparent Kd; compound concentrations:100 nM and 1000 nM (sheet 'Samples'); n = 1.
Assay [15] has as its system TNK2. To be noted: read-out: apparent Kd; compound concentrations:100 nM and 1000 nM (sheet 'Samples'); n = 1.
In assay [16] the test system is STK4. To be noted: read-out: apparent Kd, n = 1.
The test system of assay [17] is MAPK10. To be noted: read-out: apparent Kd, compound concentrations: 100 nM and 1000 nM (sheet 'Samples'), n = 1.
Assay [18] concerns CDK16. The following applies: read-out: apparent Kd, compound concentrations: 100 nM and 1000 nM (sheet 'Samples'), n = 1.
Assay [19] deals with MAPK9. To be noted: read-out: apparent Kd, compound concentrations: 100 nM and 1000 nM (sheet 'Samples'), n = 1.
Assay [20] concerns MARK3. The following applies: read-out: apparent Kd; compound concentrations: 100 nM and 1000 nM (sheet 'Samples'), CATDS: 1.24991581563988E-2; n = 1.
[21] abbreviates: compound concentrations:100 nM and 1000 nM (sheet 'Samples').

Take `Cc1ccc(Nc2ccnc(Nc3ccc4c(c3)CS(=O)(=O)C4)n2)cc1O.Cl` [GW579362A]: the potency estimated from few doses in [1] (compound concentrations: 100 nM and 1000 nM (sheet 'Samples'), CATDS: 4.77260985286359E-2) was 393 nM; in [2] (compound concentrations: 100 nM and 1000 nM (sheet 'Samples'), CATDS: 4.5785194143174703E-2), 428 nM.
Regarding `CCn1c(-c2nonc2N)nc2c(C#CC(C)(C)O)nc(OCCN)cc21.CCn1c(-c2nonc2N)nc2c(C#CC(C)(C)O)nc(OCCN)cc21.Cl.Cl` [GSK902056A], the potency estimated from few doses in assay [3] (setting [21]) was 1200 nM; in assay [4] (setting [21]), 1000 nM.
As to `Cc1ccc2c(-c3ccncc3)c(-c3ccc(F)cc3)nn2c1.Cl` [GW461484A], the potency estimated from few doses is 262 nM in [5] (setting [21]); 545 nM in assay [2] (setting [21]); 1180 nM in assay [6] (setting [21]); 1870 nM in [7] (setting [21]); 125 nM in assay [8] (setting [21]); 550 nM in [9]. For the same compound, the potency estimated from few doses in assay [10] is 429 nM; in assay [11] it was 341 nM; in assay [12], 275 nM; in assay [3] (setting [21]) it was 1900 nM; in [13] (setting [21]), 417 nM; in [14] it was 280 nM. Further, in assay [15], the potency estimated from few doses was 328 nM.
In the case of `Cc1cccc(Nc2nc(N[C@H]3CCNC3)ncc2C(N)=O)c1.Cl` [GSK2197149A], the potency estimated from few doses in [16] (setting [21]) is 1490 nM.
Regarding `Cc1cc(-c2ccnc(Nc3cccc(C#N)c3)n2)cc(C)c1O` [GSK1440913A], in assay [17] (CATDS: 8.7033733779345604E-2), the potency estimated from few doses was 990 nM.
Take `Cl.Cl.NC(CNC(=O)c1cc(Br)c(-c2ccnc3[nH]ccc23)s1)c1ccccc1.NC(CNC(=O)c1cc(Br)c(-c2ccnc3[nH]ccc23)s1)c1ccccc1` (stereo not shown) [GSK1322949A]: the potency estimated from few doses in [3] (compound concentrations: 100 nM and 1000 nM (sheet 'Samples'), CATDS: 2.91010350116075E-2) is 1300 nM.
`COc1cc(Nc2nccc(-c3cnn4ncccc34)n2)cc(OC)c1` [GW801372X]: the potency estimated from few doses in assay [5] (compound concentrations: 100 nM and 1000 nM (sheet 'Samples'), CATDS: 3.2681942140962102E-2) is 274 nM; in [6] (compound concentrations: 100 nM and 1000 nM (sheet 'Samples'), CATDS: 1.8078594286366201E-2), 1750 nM; in assay [18] (CATDS: 1.6995450779384601E-2), 2320 nM; in [8] (compound concentrations: 100 nM and 1000 nM (sheet 'Samples'), CATDS: 1.8156615660070499E-2), 1710 nM; in assay [17] (CATDS: 2.5530057385415701E-2), 532 nM; in assay [19] (CATDS: 1.8501615721313099E-2), 1580 nM.
For `CNCc1ccc(-c2cc(-c3nc(-c4ccc(S(=O)(=O)C(C)C)cc4)cnc3N)on2)cc1` [VE-822], the potency estimated from few doses in assay [5] (setting [21]) was 13.5 nM.
As to `FC(F)(F)c1ccc(-c2ncn(CCCN3CCOCC3)c2-c2ccncc2)cc1` [SB-217780], the potency estimated from few doses in assay [16] (compound concentrations: 100 nM and 1000 nM (sheet 'Samples'), CATDS: 0.215555066939567) is 1540 nM.
With `c1ccc(-c2n[nH]cc2Nc2ccnc3ccccc23)nc1` [GW694077X], the potency estimated from few doses in assay [8] (compound concentrations: 100 nM and 1000 nM (sheet 'Samples'), CATDS: 2.5323353021981399E-2) was 1390 nM; in assay [19] (CATDS: 2.3391396830632599E-2), 1900 nM.
Turning to `CNc1cc(-c2ccc3c(N)n[nH]c3c2)nc(N)n1` [GSK2224810A], the potency estimated from few doses in assay [13] (setting [21]) was 1090 nM.
Consider `CN(C)CCNC(=O)Nc1ccc(N(C)c2ccnc(Nc3ccc(CS(C)(=O)=O)cc3)n2)cc1.Cl` [GW830900A], for which the potency estimated from few doses in assay [1] (setting [21]) was 893 nM.
As for `O=C(O)C(F)(F)F.O=c1[nH]ccc2nc(N[C@@H]3CCNC3)nc(Nc3ccc4c(c3)S(=O)(=O)CC4)c12` [GSK2181306A], the potency estimated from few doses was 620 nM in assay [18] (CATDS: 1.11902252687631E-2); 672 nM in [7] (compound concentrations: 100 nM and 1000 nM (sheet 'Samples'), CATDS: 1.0862390298074001E-2); 1080 nM in [8] (compound concentrations: 100 nM and 1000 nM (sheet 'Samples'), CATDS: 9.27581508882039E-3); 470 nM in [20]; 504 nM in assay [13] (compound concentrations: 100 nM and 1000 nM (sheet 'Samples'), CATDS: 1.2141088500549201E-2); 175 nM in [16] (compound concentrations: 100 nM and 1000 nM (sheet 'Samples'), CATDS: 2.0109118463760199E-2).
For `NCC(NC(=O)c1cc(-c2cn[nH]c2)c(-c2ccnc3[nH]ccc23)s1)c1ccccc1.NCC(NC(=O)c1cc(-c2cn[nH]c2)c(-c2ccnc3[nH]ccc23)s1)c1ccccc1.O=C(O)C(F)(F)F.O=C(O)C(F)(F)F` (stereo not shown) [GSK1325775A], the potency estimated from few doses is 2450 nM in [8] (compound concentrations: 100 nM and 1000 nM (sheet 'Samples'), CATDS: 2.89439417277669E-2); 503 nM in assay [3] (compound concentrations: 100 nM and 1000 nM (sheet 'Samples'), CATDS: 4.90722253933666E-2); 782 nM in assay [4] (compound concentrations: 100 nM and 1000 nM (sheet 'Samples'), CATDS: 4.09510310832654E-2).
Turning to `CCn1c(-c2cccnc2O)nc2cnccc21` [SB-736715], the potency estimated from few doses in assay [5] (compound concentrations: 100 nM and 1000 nM (sheet 'Samples'), CATDS: 6.3051453748071404E-2) was 146 nM; in assay [18] (CATDS: 1.2342830833646699E-2), 2030 nM; in [19] (CATDS: 1.25360352526476E-2), 1950 nM; in assay [13] (compound concentrations: 100 nM and 1000 nM (sheet 'Samples'), CATDS: 1.6059828940045699E-2), 1130 nM; in assay [16] (compound concentrations: 100 nM and 1000 nM (sheet 'Samples'), CATDS: 1.39715497774644E-2) it was 1510 nM.
